Compound activity from PubChem.
Most compounds without a hit are left out; they make up all but 2.3% or so of the library.
MCL1-BIM inh: disrupts human MCL1 binding to BIM-BH3 peptide | Q07820 | GST-MCL1 / FITC-Bim-BH3 fluorescence polarization | inhibition, % at 10.9 µM | 320,000 tested, 0.68% active;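 active = inhibition above the mean inhibition of all tested compounds plus 3 SD, set per campaign, cut at about 40% in these data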;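 note: 0% = DMSO wells and 100% = unlabeled Bim-BH3 peptide control; higher means more loss of mP so more displacement of Bim peptide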
GLD-1 RNA inh: GLD-1-TGE RNA interaction inhibition (C. elegans); Q17339; purified GLD-1 + fluorescein TGE RNA, fluorescence polarization; inhibition, % at 5.96 µM; 320,000 tested, 0.44% active; AID 2280;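 active = percent inhibition above a per-plate cutoff, the plate mean of test compounds plus 3 SD, cut at about 30% in these data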;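 note: 0% = DMSO wells with GLD-1 and probe and 100% = wells lacking GLD-1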
Target sequence (Q17339 whole entry, looked up): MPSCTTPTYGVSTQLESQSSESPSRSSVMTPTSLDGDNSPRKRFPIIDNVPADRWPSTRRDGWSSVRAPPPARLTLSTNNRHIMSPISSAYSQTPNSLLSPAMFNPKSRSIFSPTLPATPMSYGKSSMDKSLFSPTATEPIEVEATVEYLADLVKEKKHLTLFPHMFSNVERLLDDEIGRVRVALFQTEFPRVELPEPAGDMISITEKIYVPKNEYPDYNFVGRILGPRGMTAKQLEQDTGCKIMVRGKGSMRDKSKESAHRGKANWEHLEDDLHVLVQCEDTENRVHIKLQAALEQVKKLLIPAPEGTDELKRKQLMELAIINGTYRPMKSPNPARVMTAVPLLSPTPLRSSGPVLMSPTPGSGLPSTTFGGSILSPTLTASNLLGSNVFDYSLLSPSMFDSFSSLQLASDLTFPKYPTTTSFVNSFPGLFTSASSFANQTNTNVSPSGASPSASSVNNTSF
Bim-Mcl-1: disrupts Bim peptide binding to human Mcl-1; Q07820; Bead-based flow cytometry, Bim peptide-Mcl-1 binding; inhibition, % at 10 µM; 190,000 tested, 0.1% active; AID 1009; in the data active = inhibition above about 40%;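 note: 0% = no compound tracer wells and 100% = peptide blocker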
Mcl1 Bid PPI: Mcl-1/Bid interaction inhibition; Q07820; inhibition, % at 21.7 µM; TR-FRET Mcl-1/Bid-Dy647 peptide binding, 1536-well; AID 1021; 220,000 tested, 0.97% active;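 active = compounds that cut the binding signal by more than half at the single screening dose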;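 note: His-tagged Mcl-1 with europium anti-His antibody binding Bid BH3 peptide; 0% = Mcl-1 plus peptide wells and 100% = peptide-only wells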
Mcl1 Noxa PPI: disrupts binding of human Mcl-1 to Noxa peptide | inhibition, % at 21.7 µM | TR-FRET Mcl-1/Noxa peptide binding, 2 h | 220,000 tested, 1.5% active;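 active = compounds that cut the protein-peptide binding signal by more than 50% relative to plate controls in a single-dose test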;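 note: His-tagged Mcl-1 with rhodamine Noxa BH3 peptide and terbium anti-His antibody; 0% = Mcl-1 plus Noxa peptide wells and 100% = peptide-only wells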
BCLXL inh: blocks human Bcl-xL binding to Bim BH3 peptide; inhibition, % at 10.9 µM; GST-Bcl-xL / FITC-Bim BH3 peptide fluorescence polarization; 320,000 tested, 0.7% active; Q07817;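 active = inhibition above the mean of all tested compounds plus 3 SD, cutoff set per campaign, cut at about 30% in these data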;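 note: 0% = DMSO wells and 100% = unlabeled Bim-BH3 peptide competitor; inhibitors lower millipolarization by displacing the labeled peptide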
Bcl-xL conf: Bcl-xL (human) inhibition, MCL1 counter-screen confirmation; shares compounds with MCL1-BIM inh; GST-Bcl-xL / FITC-Bim BH3 peptide FP binding; inhibition, % at 10.9 µM; 1,700 tested, 54% active;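 active = inhibition above a cutoff equal to the mean inhibition of all tested compounds plus 3 SD, cut at about 30% in these data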;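 note: 0% = DMSO wells and 100% = unlabeled Bim BH3 control peptide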
MCL1 inh confirm: confirmation of human MCL1 and BIM-BH3 interaction inhibitors. GST-MCL1 / FITC-Bim-BH3 fluorescence polarization. inhibition, % at 10.9 µM. 1,700 tested, 61% active. shares compounds with MCL1-BIM inh. AID 2168;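 active = inhibition above the average of all tested compounds plus 3 SD, cut at about 40% in these data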;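 note: 0% = DMSO wells and 100% = unlabeled Bim-BH3 control peptide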
Active calls of the source: *; · = no result shown; + = active, no number.

SMILES	MCL1-BIM inh	GLD-1 RNA inh	Bim-Mcl-1	Mcl1 Bid PPI	Mcl1 Noxa PPI	BCLXL inh	Bcl-xL conf	MCL1 inh confirm
N#CC1=C(N)C(C#N)(C#N)C(c2ccc[nH]2)C2CCCC=C12 (stereo unspecified)	72*	77*	0	-23	9	67*	39*	27
Clc1ccccc1-c1ccc(CN2CCN(c3ccccc3)CC2)o1	133*	3	-3	-6	35	4	13	10
COc1cccc(Cn2c(=S)[nH]c3ccc(N4CCOCC4)cc3c2=O)c1	41*	3	1	-36	23	19	-24	-19
CCOC(=O)c1c(/N=C/c2cccc([N+](=O)[O-])c2O)sc(C)c1C	55*	21	-1	-16	27	45*	16	22
CCC(C)(C)n1nnnc1CN(Cc1cccs1)Cc1cc2cc(OC)ccc2[nH]c1=O	5	7	3	0	10	2	·	·
COc1ccc(C2=CC3=C(Br)C(=O)C(C)(OC(=O)c4cccs4)C(=O)C3=CO2)cc1 (stereo unspecified)	42*	13	·	·	·	20	20	51*
CN(C)/C=C1\C=C2C(=O)c3ccccc3N2C1=O	116*	91*	·	-48	-199	109*	115*	121*
Cc1cccc(C)c1N(CC(=O)NCc1ccccc1)C(=O)c1csnn1	3	-2	·	·	·	0	·	·
CCCN1CCN(S(=O)(=O)c2cn(C)nc2C)CC1	84*	27	·	·	·	66*	77*	96*
O=C(COc1ccccc1Cc1ccccc1)Nc1cccnc1	3	0	·	·	·	0	·	·
COc1ccc(CN2CCN(S(=O)(=O)c3ccc(F)cc3)CC2)cc1OC	5	4	-1	35	13	0	·	·
O=C(O)COc1ccccc1C(Nc1ccccn1)c1cc(Cl)c2cccnc2c1O (stereo unspecified)	79*	6	-5	74*	91*	19	27	89*
Cc1c(Cl)cnc(NC(=O)COC(=O)c2ccc([N+](=O)[O-])s2)c1Cl	61*	19	-4	7	94*	42*	34*	48*
Nc1c(C(=O)C2CC2)sc2nc(-c3cccs3)cc(C(F)(F)F)c12	72*	-36	-5	-23	-32	11	13	-17
c1cc(-c2nnc3n2CCCCC3)ccn1	84*	-6	-1	-11	9	-5	10	10
O=C(CSc1nnc(-c2ccco2)c(-c2ccco2)n1)c1ccccc1	43*	7	1	40	96*	30	43*	78*
O=C(Nc1cccc(F)c1)C1CCCN1C(=O)OCc1ccccc1 (stereo unspecified)	-4	-1	·	·	·	2	·	·
Cn1c(CNC(=O)c2ccco2)nnc1SCC(=O)c1ccc(Br)cc1	-5	1	·	·	·	-5	·	·
Cc1cc([N+](=O)[O-])cc2c1NC(c1ccccn1)C1CC=CC21 (stereo unspecified)	19	-4	3	-9	41	11	·	·
COc1ccc(NC(=O)c2cc(-c3cc(OC)c(OC)c(OC)c3)nc3ccccc23)cc1OC	4	6	·	·	·	2	·	·
O=C1C(Nc2cccc(O)c2)=C(N2CCCCC2)C(=O)c2ccccc21	55*	71*	3	-62	30	57*	19	37
c1ccc(CC2CCN(C3=Nc4cccc5cccc3c45)CC2)cc1	9	4	-3	-9	26	6	·	·
CC(=O)n1c(C=Nc2ccc(Cl)cc2)c(O)c2ccccc21	59*	-105	·	-38	-16	81*	154*	185*
COc1ccc(C2=Nn3c(nnc3-c3ccco3)SC2)cc1	6	6	8	-10	8	13	·	·
Cc1cccc(N=Cc2cc3c(cc2[N+](=O)[O-])OCO3)c1	16	-1	0	-80	-3	8	·	·
Clc1ccccc1OCCN1CCCCC1	5	3	-3	20	16	5	·	·
